We go through 3 compounds from PubChem BioAssay (EPA / NIEHS).

Holding throughout (details): mRNA level, 48 h; actives raise or lower the signal
Read-out in test [1]: Insulin-like growth factor-binding protein 1 (IGFBP1), IGFBP1 (gene 3484)
The test is described as follows: LTEA_HepaRG_IGFBP1: Life Technologies and Expression Analysis (LTEA) Assay for Insulin-like growth factor-binding protein 1 (IGFBP1) using HepaRG (AID 2283508). A digest of the protocol: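 Read-out is qRT-PCR transcript level normalized to three housekeeping genes, fitted in both directions against 0.5% DMSO. Differentiated HepaRG cells received eight half-log concentrations (top 100 uM) in duplicate for 48 h in serum-free induction medium.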

Read-out in test [2]: Interleukin 6 (IL6), IL6 (gene 3569)
The test can be described thus: LTEA_HepaRG_IL6: Life Technologies and Expression Analysis (LTEA) Assay for Interleukin 6 (IL6) using HepaRG (AID 2283509). In outline: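 Changes in IL6 mRNA, up or down relative to 0.5% DMSO controls, were derived from concentration-response curves in human HepaRG cells treated for 48 h at up to 100 uM, with ACTB, GAPDH and POLR2A as normalizers.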

Read-out in test [3]: Interleukin 6 Receptor (IL6R), IL6R (gene 3570)
The test can be described thus: LTEA_HepaRG_IL6R: Life Technologies and Expression Analysis (LTEA) Assay for Interleukin 6 Receptor (IL6R) using HepaRG (AID 2283510).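 On AC50: differentiated human HepaRG liver cells in serum-free induction medium; TaqMan qRT-PCR signal normalized to ACTB GAPDH and POLR2A housekeeping genes.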 A digest of the protocol:
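In this HepaRG screen, test chemicals act on cells for 48 h at up to 100 uM (eight half-log points, duplicate wells). IL6R expression is quantified by qRT-PCR after normalization to ACTB, GAPDH and POLR2A, with DMSO as baseline.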

Read-out in test [4]: Potassium channel subfamily K member 1 (KCNK1), KCNK1 (gene 3775)
The test is described as follows: LTEA_HepaRG_KCNK1: Life Technologies and Expression Analysis (LTEA) Assay for Potassium channel subfamily K member 1 (KCNK1) using HepaRG (AID 2283511). In outline: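 Human HepaRG cultures receive test chemicals for 48 h in 0.5% DMSO, top concentration 100 uM with half-log dilutions. Induction or suppression of KCNK1 mRNA relative to DMSO is derived by bidirectional fitting of qRT-PCR data.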

Read-out in test [5]: Keratin 19 (KRT19), KRT19 (gene 3880)
The test can be described thus: LTEA_HepaRG_KRT19: Life Technologies and Expression Analysis (LTEA) Assay for Keratin 19 (KRT19) using HepaRG (AID 2283512). A digest of the protocol: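 KRT19 transcript measured by TaqMan qRT-PCR, referenced to three housekeeping genes, after HepaRG cells received test chemicals for 48 h. Eight half-log concentrations, top 100 uM, 0.5% DMSO vehicle; increases and decreases both fitted.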

Read-out in test [6]: JUN Transcription Factor, JUN (gene 3725)
The test is described as follows: LTEA_HepaRG_JUN: Life Technologies and Expression Analysis (LTEA) Assay for JUN Transcription Factor using HepaRG (AID 2283513). A digest of the protocol:
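Gene-expression endpoint: JUN mRNA (qRT-PCR, normalized to three reference genes) in HepaRG cultures treated 48 h with chemicals, duplicate wells, 100 uM maximum with half-log dilutions; bidirectional fitting relative to 0.5% DMSO.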

Read-out in test [7]: Lipase C (LIPC), LIPC (gene 3990)
The test can be described thus: LTEA_HepaRG_LIPC: Life Technologies and Expression Analysis (LTEA) Assay for Lipase C (LIPC) using HepaRG (AID 2283514). In outline:
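In this multiplexed gene-expression screen, human HepaRG cultures received test chemicals for 48 h across eight concentrations with 100 uM highest, in duplicate. Values reflect LIPC mRNA induction or suppression versus DMSO vehicle, from normalized qRT-PCR.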

Read-out in test [8]: Lipoprotein lipase (LPL), LPL (gene 4023)
The test is described as follows: LTEA_HepaRG_LPL: Life Technologies and Expression Analysis (LTEA) Assay for Lipoprotein lipase (LPL) using HepaRG (AID 2283515). In outline:
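Concentration-response testing used half-log steps from 100 uM in 0.5% DMSO on human HepaRG cells, 48 h, duplicate wells. Phenobarbital 1 mM served as induction control; LPL mRNA was normalized to ACTB, GAPDH, POLR2A.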

Read-out in test [9]: MicroRNA 122 (MIR122), gene 406906
The test is described as follows: LTEA_HepaRG_MIR122: Life Technologies and Expression Analysis (LTEA) Assay for MicroRNA 122 (MIR122) using HepaRG (AID 2283516). Further: the transcript read is the microRNA miR-122. In outline: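 Changes in transcript abundance, up or down relative to 0.5% DMSO vehicle, were scored after 48 h chemical treatment of HepaRG cells (maximum 100 uM). Quantification used TaqMan qRT-PCR normalized to housekeeping genes.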

Read-out in test [10]: matrix metalloproteinase-10 (MMP10), MMP10 (gene 4319)
The test is described as follows: LTEA_HepaRG_MMP10: Life Technologies and Expression Analysis (LTEA) Assay for matrix metalloproteinase-10 (MMP10) using HepaRG (AID 2283517). A digest of the protocol:
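In differentiated HepaRG cultures kept in 0.5% DMSO, test chemicals act for 48 h over an eight-point range with a top dose of 100 uM. Expression is then quantified by TaqMan RT-PCR against ACTB, GAPDH and POLR2A.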

Read-out in a further test: MYC, MYC (gene 4609)
The test can be described thus: LTEA_HepaRG_MYC: Life Technologies and Expression Analysis (LTEA) Assay for MYC using HepaRG (AID 2283518). In outline: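 MYC transcript changes, up or down relative to 0.5% DMSO, from TaqMan qRT-PCR normalized to three housekeeping genes. Human HepaRG cultures received chemicals for 48 h at eight half-log concentrations up to 100 uM, in duplicate.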

Read-out in test [11]: matrix metalloproteinase-3 (MMP3), MMP3 (gene 4314)
The test can be described thus: LTEA_HepaRG_MMP3: Life Technologies and Expression Analysis (LTEA) Assay for matrix metalloproteinase-3 (MMP3) using HepaRG (AID 2283519). A digest of the protocol: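 Human liver HepaRG cultures received chemicals (top concentration 100 uM, 0.5% DMSO) for 48 h in duplicate. MMP3 mRNA induction or loss was then assessed via TaqMan qRT-PCR with housekeeping-gene normalisation.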

Read-out in test [12]: Paternally Expressed 10 (PEG10), PEG10 (gene 23089)
The test can be described thus: LTEA_HepaRG_PEG10: Life Technologies and Expression Analysis (LTEA) Assay for Paternally Expressed 10 (PEG10) using HepaRG (AID 2283520). In outline: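 After 48 h exposure of differentiated HepaRG cells (0.5% DMSO vehicle, eight concentrations up to 100 uM, duplicates), PEG10 mRNA was measured by TaqMan qRT-PCR. Values were normalised to endogenous control genes and analysed bidirectionally against vehicle.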

Read-out in test [13]: Protein phosphatase 2A (PPP2R4), PTPA (gene 5524)
The test can be described thus: LTEA_HepaRG_PPP2R4: Life Technologies and Expression Analysis (LTEA) Assay for Protein phosphatase 2A (PPP2R4) using HepaRG (AID 2283522). A digest of the protocol: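 Using HepaRG cultures maintained in 0.5% DMSO, chemicals are tested 48 h at up to 100 uM in duplicate. Induction or suppression of PPP2R4 mRNA, measured by qRT-PCR, is fitted bidirectionally against the vehicle baseline.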

Read-out in test [14]: Phosphatase and tensin (PTEN), PTEN (gene 5728)
The test is described as follows: LTEA_HepaRG_PTEN: Life Technologies and Expression Analysis (LTEA) Assay for Phosphatase and tensin (PTEN) using HepaRG (AID 2283523). A digest of the protocol:
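Expression of PTEN is quantified in the human liver line HepaRG following two days of dosing (top concentration 100 uM, half-log dilutions, 0.5% DMSO). Values derive from bidirectional curve fitting relative to DMSO controls.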

Read-out in test [15]: solute carrier (SLC22A1), SLC22A1 (gene 6580)
The test can be described thus: LTEA_HepaRG_SLC22A1: Life Technologies and Expression Analysis (LTEA) Assay for solute carrier (SLC22A1) using HepaRG (AID 2283524).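 On AC50: differentiated human HepaRG liver cells in serum-free induction medium; TaqMan qRT-PCR normalized to ACTB GAPDH and POLR2A housekeeping genes.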 In outline:
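Transcript induction or suppression of SLC22A1 in human HepaRG cultures is scored after 48 h chemical treatment, with DMSO (0.5%) as baseline for bidirectional fitting. Concentrations span eight half-log points topping at 100 uM.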

Read-out in test [16]: Pyruvate Dehydrogenase Kinase 4 (PDK4), PDK4 (gene 5166)
The test is described as follows: LTEA_HepaRG_PDK4: Life Technologies and Expression Analysis (LTEA) Assay for Pyruvate Dehydrogenase Kinase 4 (PDK4) using HepaRG (AID 2283525). In outline: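 Eight-point, half-log concentration series (max 100 uM, 0.5% DMSO) applied to differentiated HepaRG cells for 48 h in duplicate. Endpoint: PDK4 mRNA induction or repression by qRT-PCR against DMSO baseline.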

Read-out in test [17]: NAD(P)H dehydrogenase [quinone] 1 (NQO1), NQO1 (gene 1728)
The test is described as follows: LTEA_HepaRG_NQO1: Life Technologies and Expression Analysis (LTEA) Assay for NAD(P)H dehydrogenase [quinone] 1 (NQO1) using HepaRG (AID 2283526). A digest of the protocol: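 In this assay, gene expression is read by qRT-PCR after 48 h exposure of HepaRG cells to eight concentrations (max 100 uM, half-log) in 0.5% DMSO. Each chemical runs in duplicate, and activity is scored relative to vehicle.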

Read-out in test [18]: Nuclear factor erythroid 2-related factor 2 (Homo sapiens) (UniProt Q16236)
The test can be described thus: LTEA_HepaRG_NFE2L2: Life Technologies and Expression Analysis (LTEA) Assay for Nuclear factor erythroid 2-related factor 2 (NFE2L2) Transcription Factor using HepaRG (AID 2283527).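 Further: TaqMan qRT-PCR transcript level normalised to ACTB GAPDH and POLR2A housekeeping genes.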 A digest of the protocol:
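Human liver HepaRG line treated in duplicate for 48 h with an eight-point series topping at 100 uM. Gene expression of NFE2L2 by qRT-PCR, bidirectionally fitted against the vehicle control.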

Active and inactive are the calls of the source. How the source made its calls: active means hit-call score of the fitted dose curve at least 0.9, where 1 is the maximum; inactive means score below 0.9.

Nuclear factor erythroid 2-related factor 2 (Homo sapiens), sequence (Q16236 whole entry, looked up): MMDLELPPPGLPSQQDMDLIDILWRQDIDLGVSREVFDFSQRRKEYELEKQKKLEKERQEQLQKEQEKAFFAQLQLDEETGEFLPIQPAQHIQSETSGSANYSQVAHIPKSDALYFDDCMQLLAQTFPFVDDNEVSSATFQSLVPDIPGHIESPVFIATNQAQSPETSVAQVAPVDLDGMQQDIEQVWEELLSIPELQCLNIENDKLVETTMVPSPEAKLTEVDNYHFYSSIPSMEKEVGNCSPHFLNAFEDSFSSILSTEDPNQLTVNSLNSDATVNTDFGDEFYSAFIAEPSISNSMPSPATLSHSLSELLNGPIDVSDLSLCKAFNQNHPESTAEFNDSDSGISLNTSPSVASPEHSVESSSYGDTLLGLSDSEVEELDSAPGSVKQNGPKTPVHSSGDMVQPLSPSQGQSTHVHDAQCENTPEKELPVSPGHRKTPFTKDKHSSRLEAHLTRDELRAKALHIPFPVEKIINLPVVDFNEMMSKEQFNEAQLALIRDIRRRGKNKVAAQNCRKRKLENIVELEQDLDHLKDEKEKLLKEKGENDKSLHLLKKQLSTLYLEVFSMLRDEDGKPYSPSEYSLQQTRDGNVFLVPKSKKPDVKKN

With `CCCCN(CC)c1c([N+](=O)[O-])cc(C(F)(F)F)cc1[N+](=O)[O-]`, the call in test [1], in test [2], in test [3], in [4], in test [5] and in test [6] was inactive. In addition, the outcome is “inactive” in [7]; “inactive” in test [8]; “inactive” in test [9]; “inactive” in [10]; “inactive” with MYC, MYC (gene 4609); “inactive” in test [11]. Also, the compound was called inactive in [12], in test [13], in test [14], in test [15], in [16] and in [17]. Further, the compound was called inactive in test [18].

Take `Cc1cc(C2CC2)nc(Nc2ccccc2)n1`: the outcome in test [1], in test [2], in test [4], in test [6], in [7] and in [8] was inactive. In addition, the outcome in test [9] is “inactive”; in test [10], “inactive”; with MYC, MYC (gene 4609), “inactive”; in test [11], “inactive”; in test [12], “inactive”; in [13], “inactive”. Moreover, the outcome in test [14], in test [16], in [17] and in test [18] was inactive. Moreover, the half-maximal activity concentration (AC50) (usually the concentration giving half of the maximal activity seen) in test [3] was 50 µM (active); in [5] it was 22.9 µM (active); in test [15] it was 67.7 µM (active).

`Cc1nn(-c2cc(NS(C)(=O)=O)c(Cl)cc2Cl)c(=O)n1C(F)F`: the outcome in test [1], in test [2], in [3], in [4], in [5] and in [6] was inactive. For the same compound, the outcome was “inactive” in test [7]; “inactive” in test [8]; “inactive” in [9]; “inactive” in test [10]; “inactive” in the test with MYC, MYC (gene 4609); “inactive” in test [11]. In addition, the result in test [12], in test [13], in [14], in [15], in test [16] and in test [17] was inactive. In addition, in [18], the call was inactive.
